Structures are written as SMILES. Where “and” joins values, the source holds several entries; their conditions need not be identical. Equal values may be shown once. Results filed as inconclusive are left out. The source holds several records for some structures; these can differ, active in one and inactive in another. Calls of active or inactive are those of the source. Unless noted, calls follow the shape of the dose curve; as a rule, active = well fitted curve in the direction sought with a large enough effect; inconclusive = small, poorly fitted or top-dose-only effect, or another doubt; inactive = no such curve, though single readings can be large; an effect the other way counts as inactive or inconclusive.

In assay [1] the target is T1, Hexokinase-4 (Homo sapiens) + Glucokinase regulatory protein (Homo sapiens) (UniProt P35557+Q14397). In words: qHTS assay for inhibitors of recombinant human GCK-GKRP interaction: Diaphorase-coupled assay (AID 743205). The method in brief:
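25 mM Hepes pH 7.6, 5 mM glucose, 0.4 mM ATP, 4 U/ml G6PDH; 10 nM each GST-GCK/FLAG-GKRP. Kinetic fluorescence read, 1/min × 30 min. Normalized: DMSO ± enzyme = max/min.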
(qHTS replaces the single test concentration by a dilution series.)

In assay [2] the target is T1, Hexokinase-4 (Homo sapiens) + Glucokinase regulatory protein (Homo sapiens). As to the kind of experiment: qHTS assay for inhibitors of recombinant human GCK-GKRP interaction: ADP-Glo assay (AID 743206).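 Also: plate controls were DMSO plus enzyme for no effect and no enzyme for full effect.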 The method in brief:
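GST-GCK and FLAG-GKRP (15 nM each in the dispensed mix, with 2 uM S6P) react with 0.4 mM ATP and 5 mM glucose (final) in Hepes pH 7.6 for 60 min at room temperature. ADP is measured by ADP-Glo luminescence.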

For assay [3] the target is unchanged. In words: qHTS assay for inhibitors of recombinant human GCK-GKRP interaction: HTRF assay (AID 743207).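 Also: 0% = DMSO with GCK present and -100% = DMSO wells lacking GCK.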 The method in brief: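 5 nM GST-GCK + 5 nM FLAG-GKRP + 2 uM S6P, pH 7.1 buffer (25 mM Hepes, 2 mM MgCl2, 25 mM KCl, 1 mM DTT, Tween/BSA); pin-transferred cpd; anti-FLAG XL665/anti-GST K; 60 min RT; HTRF.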
Assay [4] can be described thus: qHTS Assay for Identifying Gametocytocidal Compounds (AID 743244).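 Also: % is scaled to controls: 0 for no effect and ±100 for the full control effect; actives lower the fluorescent signal which means gametocytes are killed.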 The note with it: P. falciparum 3D7 stage III-V gametocytes, alamarBlue, 72 h; max response: stronger effect = lower value. The method in brief:
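Compounds are pinned into medium, gametocytes (stage III–V, 3D7, 20,000 cells/well) added, and plates held 72 h at 37 °C in 5% CO2. AlamarBlue follows for 24 h before fluorescence reading.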

Assay [5] is described as follows: qHTS profiling of the MIPE4 collection as inhibitors of Plasmodium falciparum (3D7) proliferation (AID 743344; call rule not given here;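 also: scaled between DMSO vehicle wells and 0.29 µM artemisinin as full inhibition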). Particulars: P. falciparum 3D7 in erythrocytes, SYBR Green DNA fluorescence, 72 h; at 28.5 µM (top of the series) unless noted. The method in brief: (§1)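 Erythrocytes infected with P. falciparum (0.3% parasitemia, 2.5% hematocrit) incubated with compounds 72 h at 37 C, 5% CO2. Lysis with saponin/Triton buffer containing SYBR Green I, overnight at room temperature in the dark; DNA fluorescence (485/535 nm) normalised to 0.29 uM artemisinin and DMSO.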

Assay [6] in a line: qHTS profiling of the MIPE4 collection as inhibitors of Plasmodium falciparum (DD2) proliferation (AID 743345; call rule not given here). The note with it: P. falciparum Dd2 in erythrocytes, SYBR Green DNA, 72 h; at 28.5 µM (top of the series) unless noted. The method in brief:
as §1

Assay [7] can be described thus: qHTS profiling of the MIPE4 collection as inhibitors of Plasmodium falciparum (DD2) proliferation (Rep 2) (AID 743346; call rule not given here). Particulars: P. falciparum Dd2 in erythrocytes, SYBR Green DNA, 72 h; at 28.5 µM (top of the series) unless noted. The method in brief:
as §1

Assay [8] can be described thus: qHTS profiling of the MIPE4 collection as inhibitors of Plasmodium falciparum (HB3) proliferation (AID 743347; call rule not given here;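 also: plate controls were DMSO vehicle wells for no effect and artemisinin wells for full effect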). Particulars: P. falciparum HB3 in erythrocytes, SYBR Green DNA, 72 h; at 28.5 µM (top of the series) unless noted. The method in brief:
as §1

The nature of assay [9]: High-throughput drug toxicity screening in the BPDCN cell line Gen2.2 (AID 1224824; call rule not given here;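 also: cells exposed to compounds for 48 h before reading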). The note with it: Gen2.2 BPDCN cells; at 45.8 µM (top of the series) unless noted. The method in brief:
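Seed 500 exponentially growing Gen2.2 cells/well; add compounds by pin tool; incubate 48 h, 37 °C, 5% CO2; add CellTiter-Glo, 15 min RT; read luminescence. % activity vs DMSO (100%) and bortezomib (0%).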

Assay [10] is described as follows: High-throughput drug toxicity screening in the BPDCN cell line Cal-1 (AID 1224825; call rule not given here). Particulars: Cal-1 BPDCN cell viability, qHTS; at 45.8 µM (top of the series) unless noted. The method in brief: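 Cal-1 cells, 500 per well in phenol-red-free RPMI with 10% FBS, exposed to compounds for 48 hours at 37C, 5% CO2. Viability read by CellTiter-Glo luminescence; percent activity normalized to DMSO (100%) and 9.2 uM bortezomib final (0%).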

Assay [11] can be described thus: qHTS assay for measurement of the activity of small molecule inhibitors on Zika virus induced Caspase-3 activity in human iPSC derived neural progenitor cells (hNPCs) (AID 1224857). Also: nearly all actives have a fitted effect of over 65% in size. Also: potency is read from the fitted curve at half-maximal effect. The method in brief: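 Pretreat hNPCs with compound 1 h; infect ZIKV 2 FFU/cell; 6 h 37 C, 5% CO2; Caspase-Glo 3/7, 30 min RT; luminescence; normalize to no-virus and virus-only wells.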

A short description of assay [12]: qHTS assay for measurement of the activity of small molecule inhibitors on Zika virus induced Caspase-3 activity in human astrocytoma cells (AID 1224859).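 Also: plate controls were ZIKV-infected untreated cells for no effect and uninfected cells for full effect.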 The method in brief: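 Human SNB-19 astrocytoma cells in RPMI 1640 with 10% FBS receive compound one hour ahead of Zika virus at 2 FFU/cell. After 6 h infection, caspase-3/7 activity is detected by Caspase-Glo luminescence.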

A short description of assay [13]: qHTS Screen of the MIPE 4.0 Collection Against Ewings Sarcoma (RDES) (AID 1259252). Also: nearly all actives have a fitted effect of over 35% in size. Also: potency is read from the fitted curve at half-maximal effect. The method in brief:
(§2)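 Viability screen: 48 h incubation at 37C, 95% humidity, 5% CO2 with serially titrated compound, followed by CellTiter-Glo readout.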

The nature of assay [14]: qHTS Screen of the MIPE 4.0 Collection Against Ewings Sarcoma (TC71) (AID 1259253). Also: nearly all actives have a fitted effect of over 40% in size. Also: potency is read from the fitted curve at half-maximal effect. The method in brief: as §2
The nature of assay [15]: qHTS Screen of the MIPE 4.0 Collection Against Ewings Sarcoma (EW8) (AID 1259255). Also: nearly all actives have a fitted effect of over 35% in size. Also: potency is read from the fitted curve at half-maximal effect.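 As to viability: 100% = DMSO-treated cells and 0% = medium-only wells without cells.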 The method in brief: as §2
A short description of assay [16]: qHTS profiling for inhibitors of Plasmodium falciparum (3D7) proliferation (AID 743322; call rule not given here;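 also: infected erythrocytes exposed to compound for 72 h before lysis; 100% = DMSO vehicle wells and 0% = 0.29 µM artemisinin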). Particulars: P. falciparum 3D7 proliferation; at 28.7 µM (top of the series) unless noted. The method in brief:
as §1

Assay [17] in a line: qHTS profiling for inhibitors of Plasmodium falciparum (DD2) proliferation (AID 743323; call rule not given here). The note with it: lower = more inhibition; at 28.7 µM (top of the series) unless noted. The method in brief:
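1536-well qHTS; infected RBCs 0.3% parasitemia/2.5% Hct final; cpd 72 h 37 C 5% CO2; lysis buffer + SYBR Green I, o/n RT dark; FI 485/535; norm. to 0.29 uM artemisinin and DMSO, plate-stack corrected.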

T1 sequence (P35557 whole entry, looked up): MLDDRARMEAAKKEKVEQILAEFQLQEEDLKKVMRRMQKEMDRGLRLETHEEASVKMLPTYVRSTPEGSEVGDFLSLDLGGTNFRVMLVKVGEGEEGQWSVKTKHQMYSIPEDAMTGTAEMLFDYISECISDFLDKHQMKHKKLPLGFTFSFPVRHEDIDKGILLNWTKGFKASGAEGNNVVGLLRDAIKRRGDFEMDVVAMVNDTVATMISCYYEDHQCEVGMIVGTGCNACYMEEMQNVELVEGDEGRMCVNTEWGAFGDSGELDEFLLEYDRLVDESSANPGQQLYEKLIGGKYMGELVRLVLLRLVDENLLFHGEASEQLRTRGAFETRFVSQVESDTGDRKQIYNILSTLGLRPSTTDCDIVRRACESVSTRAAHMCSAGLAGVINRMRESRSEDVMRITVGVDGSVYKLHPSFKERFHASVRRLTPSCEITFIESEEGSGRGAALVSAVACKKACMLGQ
T1 sequence (Q14397 whole entry, looked up): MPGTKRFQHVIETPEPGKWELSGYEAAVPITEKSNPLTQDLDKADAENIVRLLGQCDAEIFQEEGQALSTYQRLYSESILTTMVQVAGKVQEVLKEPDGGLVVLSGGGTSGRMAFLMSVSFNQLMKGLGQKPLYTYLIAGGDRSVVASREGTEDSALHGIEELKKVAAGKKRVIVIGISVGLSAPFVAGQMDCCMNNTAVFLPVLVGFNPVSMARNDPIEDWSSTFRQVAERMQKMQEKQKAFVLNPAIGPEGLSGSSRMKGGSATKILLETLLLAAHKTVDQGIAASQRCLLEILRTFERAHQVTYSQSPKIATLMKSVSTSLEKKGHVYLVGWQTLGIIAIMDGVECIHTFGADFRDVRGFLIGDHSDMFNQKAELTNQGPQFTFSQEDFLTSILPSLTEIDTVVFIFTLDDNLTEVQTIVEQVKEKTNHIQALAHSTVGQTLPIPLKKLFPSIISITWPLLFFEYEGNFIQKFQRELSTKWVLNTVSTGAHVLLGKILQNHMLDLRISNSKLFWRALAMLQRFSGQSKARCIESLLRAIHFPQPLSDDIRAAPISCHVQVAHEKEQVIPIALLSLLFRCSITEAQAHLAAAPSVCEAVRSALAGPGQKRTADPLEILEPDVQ

As to `Nc1ccn([C@@H]2O[C@H](CO)[C@@H](O)C2O)c(=O)n1` (some centres not stated), the outcome in assay [1], in [2] and in assay [3] was inactive. The max response in assay [4] is 0.0114% (inactive) and -8.34% (inactive). The compound further gave a parasite growth, % of DMSO control in [5] of 89.3%. The parasite growth remaining, % of DMSO control (lower = more inhibition) in [6] turned out to be 137%. The compound further displayed a parasite growth, % of control (lower = inhibition) in assay [7] of 71%. The same compound came in with a growth, % of control in assay [8] of 107%. The cell viability, % of control (lower = more cytotoxic) in assay [9] was 225%. The viability (% of control) in [10] was 92.2%. Moreover, the Potency entry in assay [11], in assay [12], in assay [13], in assay [14] and in [15] was “inactive” throughout.

Regarding `Oc1ccc(OCc2ccccc2)cc1`, the max response in [4] was 3.93% (inactive). Also, the parasite growth, % of DMSO control in assay [5] worked out at 89.5%. Also, the parasite growth remaining, % of DMSO control (lower = more inhibition) in assay [6] was 123%. The same compound yielded a parasite growth, % of control (lower = inhibition) in [7] of 83.5%. In assay [8], this compound came in with a growth, % of control of 89.5%. In [9], the cell viability, % of control (lower = more cytotoxic) is 226%. Besides, in assay [10], the viability (% of control) worked out at 18.2%. The Potency result is “inactive and 11.8 µM (active)” in assay [11]; 2.35 µM (active) in assay [13]; 9.35 µM (active) in assay [14]; 4.18 µM (active) in assay [15]. Moreover, in assay [12], the Potency entry is “inactive”.

In the case of `Nc1nc(N)c(N=O)c(OCC2CCCCC2)n1`, the outcome in [1], in assay [2] and in assay [3] was inactive. In [5], this compound showed a parasite growth, % of DMSO control of 28%. Besides, the parasite growth remaining, % of DMSO control (lower = more inhibition) in assay [6] worked out at 79.9%. Besides, in assay [7], the parasite growth, % of control (lower = inhibition) was 32.9%. In assay [8], this compound gave a growth, % of control of 36.5%. For the same compound, the cell viability, % of control (lower = more cytotoxic) in [9] came to 18.1%. Moreover, the viability (% of control) in assay [10] was 15.6%. Also, the Potency result in assay [11] and in assay [12] was “inactive” each time. For the same compound, the Potency in assay [13] is 14.8 µM (active); in [14], 16.6 µM (active); in assay [15], 18.7 µM (active).

As for `CN(C)CCc1c[nH]c2ccc(Cn3cncn3)cc12`, in assay [4], the max response was -0.403% (inactive). The same compound had a parasite growth, % of DMSO control in assay [5] of 89.2%. Also, in assay [6], the parasite growth remaining, % of DMSO control (lower = more inhibition) came out at 102%. In assay [7], this compound gave a parasite growth, % of control (lower = inhibition) of 62.6%. In addition, the growth, % of control in assay [8] turned out to be 99.9%. The cell viability, % of control (lower = more cytotoxic) in assay [9] stood at 102%. Besides, in assay [10], the viability (% of control) is 54.2%. The Potency entry in [11], in assay [12], in assay [13], in assay [14] and in assay [15] was “inactive” each time.

Regarding `CC(C)[N+]1(C)[C@@H]2CC[C@H]1CC(OC(=O)C(CO)c1ccccc1)C2` (some centres not stated), the max response in assay [4] was 6.21% (inactive) and -2.53% (inactive). For the same compound, the parasite growth, % of DMSO control in [5] was found to be 82.2%. Further, the parasite growth remaining, % of DMSO control (lower = more inhibition) in assay [6] worked out at 89.9%. In assay [7], this compound yielded a parasite growth, % of control (lower = inhibition) of 77.3%. Also, the growth, % of control in [8] is 75%. The cell viability, % of control (lower = more cytotoxic) in assay [9] is 31.9%. For the same compound, in assay [10], the viability (% of control) turned out to be 31.8%. In addition, the Potency result in [11], in [12], in [13], in assay [14] and in [15] was “inactive” in each case.

For `O=C(CS(=O)Cc1ccco1)NCC=CCOc1cc(CN2CCCCC2)ccn1` (configuration not stated), in [5], the parasite growth, % of DMSO control was found to be 78%. Further, in [6], the parasite growth remaining, % of DMSO control (lower = more inhibition) was 95.7%. Moreover, in assay [7], the parasite growth, % of control (lower = inhibition) was 53.3%. For the same compound, the growth, % of control in assay [8] came out at 86.8%. The cell viability, % of control (lower = more cytotoxic) in assay [9] amounted to 120%. Further, the viability (% of control) in assay [10] is 112%. The Potency entry in assay [11], in assay [12], in [13], in [14] and in [15] was “inactive” throughout.

As to `O=c1cc(N2CCOCC2)oc2c(-c3ccccc3)cccc12`, the outcome in assay [1], in [2] and in [3] was inactive. For the same compound, in assay [16], the remaining parasite growth % (stronger effect = lower value) was determined as 105%. This compound also gave an activity, percent of control in assay [17] of 96.7%. For the same compound, in assay [5], the parasite growth, % of DMSO control amounted to 51.9%. Moreover, the parasite growth remaining, % of DMSO control (lower = more inhibition) in [6] is 96%. Besides, the parasite growth, % of control (lower = inhibition) in assay [7] was 78.4%. This compound came in with a growth, % of control in assay [8] of 36.7%. In addition, the cell viability, % of control (lower = more cytotoxic) in assay [9] was found to be 13.3%. Further, the viability (% of control) in assay [10] is 36.2%. Further, the Potency entry in assay [11] and in assay [12] was “inactive” throughout. Further, the figures for the Potency in assay [13], in [14] and in assay [15] were 13.2 µM (active), 18.7 µM (active) and 18.7 µM (active), respectively.

For the origin of these results see PubChem BioAssay (NCATS).
